# ChEMBL document CHEMBL4513216, “Probing the Open Global Health Chemical Diversity Library for Multistage-Active Starting Points for Next-Generation Antimalarials” (ACS Infect Dis, 2020)
# About 2,700 (4%) of roughly 68,000 compounds showed an effect of 50% or more. Only a selection was taken, and strong results are over-represented in it overall.
# System: Plasmodium berghei
# Experiment: Screen against P. berghei liver stage (PbLuc), transformed with Luciferase, at 2uM
# Assay type: functional, HepG2
# Conditions: tested at 2 uM
row,Structure (SMILES),INHIBITION [%]
1,COc1ccc(CNC(=O)NC2CCC(O)CC2)c(C(F)(F)F)c1 (stereo not drawn),24.83
2,CN1CCOC(CNCc2csc(C3CCCCC3)n2)C1 (stereo not drawn),16.84
3,O=C1CC(c2ccc(C(=O)O)cc2)c2ncn(-c3cccc(F)c3)c2N1 (stereo not drawn),-20.06
4,CC(=O)Nc1ccc(CNCc2ccc(CS(C)(=O)=O)cc2)cc1,-1.53
5,CCn1cnnc1CNC(=O)N(C)Cc1cccc(OC(F)F)c1,64.16
6,O=C(Cc1ccccn1)N1CCc2ncnc(N3CCCC3)c2CC1,-3.19
7,CC(C)Oc1ccccc1CNC(=O)N(C)C(C)CS(C)(=O)=O (stereo not drawn),-25.21
8,CCN(CC)CC1CN(Cc2ccc(C)s2)Cc2nccn2C1 (stereo not drawn),-0.18
9,CC(C)c1nc(C2CCCN2c2cnc3ccccc3n2)no1 (stereo not drawn),1.41
10,CCOC(=O)c1c(NC(=O)CN2CCN(C(C)=O)CC2)sc2c1CCC2,25.47
11,O=C(c1cccc(=O)[nH]1)N(Cc1ccsc1)CC1CCCO1 (stereo not drawn),-2.31
12,CSc1ccc(CN2C[C@@H]3CC[C@@](O)(c4ccc(C)cn4)[C@@H]3C2)cc1,61.3
13,CN(Cc1cccc(OC(F)(F)F)c1)C(=O)c1cnsn1,10.1
14,CC(=O)NCC1CCC2(CCN(c3ncc(C(C)=O)c(C)n3)CC2)O1 (stereo not drawn),11.37
15,CCOc1cccc(C(C)NC(=O)N2CCC3(CC2)OCCO3)c1 (stereo not drawn),58.01
16,CC(=O)N1CCCC1c1nccnc1Nc1ncccn1 (stereo not drawn),13.33
17,Cc1nn(CC(=O)NCCc2ccncc2)c(=O)n1Cc1ccccc1,53.98
18,CCc1nc(C2CCCN2C(=O)c2ccc(N(C)C)nn2)no1 (stereo not drawn),5.91
19,Cc1nc(CN(C)C2CCN(CCc3cnn(C)c3)C2)no1 (stereo not drawn),31.7
20,O=C(CCc1ccc(F)cc1)NS(=O)(=O)c1ccc2c(c1)OCCO2,-15.92
21,O=C(Cn1cc(C(=O)O)ccc1=O)Nc1ccc(F)cc1Cl,-5.95
22,COC1COC2(CCN(Cc3ccco3)CC2)C1 (stereo not drawn),24.91
23,CC(C)(C)n1ncc(NCCc2ccccc2C(F)(F)F)c(Cl)c1=O,-59.58

row,Structure (SMILES),INHIBITION [%]
1,CC(C)(C)Oc1ccc(NCC(=O)NCc2ccco2)cc1,-62.92
2,Nc1nccc(C2CCN(CCO)C2)n1 (stereo not drawn),19.86
3,CCc1nnc2n1CCN(CC(=O)Nc1cc(C)nn1C)C2,12.81
4,CCN(C)S(=O)(=O)N1CCC(C(O)c2ccc(F)cc2)CC1 (stereo not drawn),52.98
5,CCn1cc(NC(=O)c2cccc(OCC(F)(F)F)n2)cn1,-44.13
6,CCn1cc(-c2cc(C(F)F)n3nc(CC(=O)O)nc3n2)cn1,-20.05
7,COc1ccc(C(=O)N2CCOc3ccncc32)cc1,-21.39
8,CN(Cc1cnn(C)c1)C1CCCN(Cc2noc(C3CC3)n2)C1 (stereo not drawn),22.75
9,O=C1CCCC2=C1C(c1ccccc1Cl)C1C(=O)NN=C1N2 (stereo not drawn),31.66
10,COCCOc1cc(C)ccc1NC(=O)N(C)Cc1cnn(C)c1,64.16
11,CCCc1n[nH]c(C2CN(C(=O)CCn3ccccc3=O)CCO2)n1 (stereo not drawn),60.09
12,CC1CN(Cc2cnn(C)c2)CCN1c1ccc2nncn2n1 (stereo not drawn),62.13
13,CC(C)(Oc1ccc2c(c1)CCCC2=O)C(=O)NCc1ccco1,15.88
14,CCN1C[C@@H]2CN(C(=O)c3cccn3C)C[C@@H]2C1=O,17.05
15,CS(=O)(=O)N1CC(c2ncn3ccccc23)C1,51.36
16,O=C(c1ccc(Cl)s1)N1CCCn2nc(CN3CC[C@H](F)C3)cc2C1,-13.81
17,O=C1CC2(CCN(S(=O)(=O)C3CC3)C2)CN1c1cncnc1 (stereo not drawn),34.34
18,COCC1CC2(CCN(c3cc(OC)ncn3)CC2)CN1C(C)C (stereo not drawn),-0.45
19,Cc1n[nH]c(C)c1CCCN(C)Cc1c[nH]nc1-c1ccc(F)cc1,-87.47
20,COc1cccn(Cc2nnc(-c3cccnc3)o2)c1=O,-16.19
21,CC(C)S(=O)(=O)NCC(Cc1cccc(F)c1)N1CCNC1=O (stereo not drawn),53.44
22,O=C(NCc1nccs1)N1CCOC(c2ccccc2Cl)C1 (stereo not drawn),-71.45
23,CC(=O)N(Cc1noc(C2CC2)n1)C1CCN(Cc2nccn2C)C1 (stereo not drawn),-27.69

row,Structure (SMILES),INHIBITION [%]
1,CC(C)c1nc(C2CCCN2Cc2ccncc2Cl)no1 (stereo not drawn),60.09
2,Cc1cccc(N2CC3(COCCN(c4ccncn4)C3)OCC2=O)c1 (stereo not drawn),7.33
3,COc1ccc(C(=O)N2CCCCC2c2ccccn2)c(OC)n1 (stereo not drawn),21.05
4,CCc1nc(C2CCCN2CCn2cncn2)no1 (stereo not drawn),58.49
5,COc1c(CNC2CCOc3c(Cl)cccc32)c(C)nn1C (stereo not drawn),24.64
6,O=C(C1CCCC1)N1CCCC1c1nnc2n1CCCCC2 (stereo not drawn),-15.83
7,Cn1ccnc1CN1CCN(Cc2ccc(C#N)cc2)CC1,-19.95
8,CN(C)S(=O)(=O)N1CC[C@]2(C[C@H](OCc3ccccn3)CO2)C1,-51.66
9,CN1CC(C(=O)NCc2ccnc(-n3cccn3)c2)CC1=O (stereo not drawn),67.99
10,c1cc(CN2CC[C@H]3O[C@@H](COCC4CCOCC4)CC[C@H]32)ccn1,-5.17
11,CC(Cn1cncn1)NC(=O)NCC(C)(C)c1ccc(F)cc1 (stereo not drawn),38.1
12,CSCC(=O)Nc1cccc(Oc2ccccn2)c1,-7.6
13,CCC[C@H]1CN(S(=O)(=O)c2c(C)noc2C)C[C@@H]1N,51.31
14,COC(=O)CCCn1ccnc1-c1ccccc1,1.42
15,COC1CCN(CCNC(=O)NC(C)c2cccc(Cl)c2)CC1 (stereo not drawn),-23.58
16,COc1ccc(C[C@H]2CN(Cc3ccoc3)CC[C@H]2OC)cc1,10.71
17,COCCN1CCC2(CC1)CC(N1CCOCC1)c1cc(C)ccc12 (stereo not drawn),-6.8
18,Cc1cn2nc(N3CCN(Cc4c(C)noc4C)CC3)sc2n1,-4.99
19,O=C1CC(NS(=O)(=O)N2CCOCC2)CN1CCc1ccccc1 (stereo not drawn),43.44
20,O=C(NCCOC1CCCC1)c1ccc(-c2ccco2)[nH]c1=O,-40.62
21,CCC(=O)N1CCN(C(=O)CCn2cccn2)CC1,-27.69
22,CC(C)n1ccc(C(=O)NCC(O)c2c(Cl)cccc2Cl)n1 (stereo not drawn),-6.2
